Screening data (PubChem BioAssay)
An excerpt weighted towards active compounds, which were near 10% of everything screened.
GPT2 inh: Primary qHTS assay for inhibitors of Glutamate pyruvate transaminase 2 (GPT2); Alanine aminotransferase 2 (Homo sapiens), Q8TD30; Recombinant GPT2, coupled pyruvate oxidase/HRP Amplex Red fluorescence; Potency, µM (titrated, usually from 57.7 µM), usual class: inhibitors; 0.25% of 100,000 active; AID 1671188, 2021; also: nearly all actives have a fitted effect of over 60% in size
Target sequence (Q8TD30 whole entry, looked up): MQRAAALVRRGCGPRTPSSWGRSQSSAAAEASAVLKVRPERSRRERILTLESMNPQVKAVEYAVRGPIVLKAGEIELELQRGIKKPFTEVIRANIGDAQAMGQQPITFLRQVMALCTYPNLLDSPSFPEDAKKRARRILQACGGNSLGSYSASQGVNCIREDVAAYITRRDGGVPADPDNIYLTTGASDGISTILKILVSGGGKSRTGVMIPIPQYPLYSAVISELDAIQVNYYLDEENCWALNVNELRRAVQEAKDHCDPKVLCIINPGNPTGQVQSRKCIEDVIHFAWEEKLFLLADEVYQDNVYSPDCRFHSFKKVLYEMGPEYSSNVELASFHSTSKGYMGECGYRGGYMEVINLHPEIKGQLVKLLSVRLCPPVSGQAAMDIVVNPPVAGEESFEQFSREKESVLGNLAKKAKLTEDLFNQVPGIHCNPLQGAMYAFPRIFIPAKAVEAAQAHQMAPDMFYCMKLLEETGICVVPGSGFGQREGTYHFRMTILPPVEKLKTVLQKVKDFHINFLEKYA
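GPT2 10ng/uL, a-KG 250uM, L-Ala 2mM, HEPES pH7.5 + 0.0001% Tween; 30 min RT. Then Amplex mix (PO/HRP/ThPP), 30 min RT dark, fluorescence. AOA 50uM used as positive control.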
HEK293 tox: Cytotoxic Profiling in HEK 293 Cell Line of Diverse Libraries Using Quantitative High-Throughput Screening; HEK 293 viability, ATP luminescence (CellTiter-Glo), 48-72 h; Potency, µM (series often up to 115 µM), actives largely listed as inhibitors; 6.6% of 94,000 active; also: nearly all actives have a fitted effect of over 60% in size
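ATP-coupled CellTiter-Glo luminescence served as viability read-out, recorded 10 min after reagent addition at room temperature. HEK 293 cells, 250 cells/well, had been incubated with pintool-transferred compound for 48 or 72 hr at 37 degree Celsius.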
3T3 cytotox: Cytotoxic Profiling in NIH 3T3 Cell Line of Diverse Libraries Using Quantitative High-Throughput Screening; NIH 3T3 viability, CellTiter-Glo ATP luminescence, 48-72 h; Potency, µM (top dose mostly 96.7 µM), actives largely listed as inhibitors; 4.3% of 94,000 active; also: nearly all actives have a fitted effect of over 55% in size
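ATP-dependent luminescence (CellTiter-Glo) served as the viability signal for NIH 3T3 cells treated with compound for 48 or 72 hr at 37 °C.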
NPR1 antag: Natriuretic polypeptide receptor (hNpr1) antagonism - Primary qHTS. Atrial natriuretic peptide receptor 1 (Homo sapiens), P16066. HEK293 hNpr1 GloSensor cGMP, ANP-stimulated luminescence. Potency, µM (highest dose often 46.3 µM), most hits filed as inhibitors. 1.6% of 76,000 active. AID 1347048, 2019; calls by dose curve; also: nearly all actives have a fitted effect of over 60% in size
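HEK293 cells stably expressing human Npr1 and cGMP GloSensor pGS-40F, loaded 2 h with 2% GloSensor reagent, given compound 30 min at room temperature. Luminescence read before and 20 min after 0.1 nM hNppA.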
FLuc inh: Firefly luciferase inhibition profiling of diverse chemical library using quantitative high-throughput screening; 2.5% of 76,000 active; Potency, µM (top dose mostly 115 µM), usual class: inhibitors; Luciferin 4-monooxygenase (Photinus pyralis), P08659; purified P. pyralis luciferase, luminescence, biochemical; AID 1347043, 2019; also: nearly all actives have a fitted effect of over 65% in size
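Cell-free enzyme assay, 10nM P. pyralis luciferase, luciferin and ATP each at 10uM. Inhibition profiled over a 6-point titration, read as luminescence.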
Hits are given with their value; n = inactive; u = inconclusive; x = no result given; ! = a repeat was not active. Unless noted, calls follow the shape of the dose curve; as a rule, active = well fitted curve in the direction sought with a large enough effect; inconclusive = small, poorly fitted or top-dose-only effect, or another doubt; inactive = no such curve, though single readings can be large; an effect the other way counts as inactive or inconclusive.

SMILES	GPT2 inh	HEK293 tox	3T3 cytotox	NPR1 antag	FLuc inh
COc1ccccc1CN1C[C@@H](CO)[C@H](c2ccncc2)C1	n	n	n	n	n
Cc1ccc(NC(=O)N2CCC3(CC2)SCC(=O)N3Cc2ccco2)cc1Cl	n	u	u	n	n
COc1cccc(CN2C[C@@H](CO)[C@H](c3ccncc3)C2)c1OC	n	89.1µM	n	n	n
COc1ccccc1CNC(=O)C[C@@H]1CCNC[C@@H]1Cc1cc(C(C)(C)C)on1	n	100µM	100µM	n	n
Cc1ccc(-c2cc(C(=O)NCCc3ccc(Cl)cc3)c3cnn(C)c3n2)c(C)c1	n	u	u	x	x
CCOc1ccccc1NC(=O)N1CCCC(c2noc(COc3ccccc3)n2)C1 (stereo not given)	n	u	u	n	n
O=C(N1CCC(Cc2nc(C3CCOCC3)no2)CC1)C1(c2ccccc2)CC1	n	n	n	n	n
O=C(COc1cccc(-n2cnnc2)c1)NC1CCCc2c1[nH]c1ccccc21 (stereo not given)	n	u	u	n	n
COc1ccccc1Nc1ncc2c(n1)CN(C(=O)c1ccc(Oc3ccccc3)cc1)CCN2	n	35µM	u	n	n
C[C@@H]1C(=O)O[C@H]2[C@H]1CC[C@@]1(C)Cc3sc(NC(=O)CN(C)C)nc3[C@@H](C)[C@H]21	n	n	n	16µM	3.2µM
COc1ccccc1N1CCCc2ncc(C(=O)NCCOc3ccccc3)cc21	n	100µM	89µM	n	n
CCN(C)C(=O)CCc1c(C)nn(-c2ccccc2)c1Oc1ccccc1F	n	40µM	u	n	n
COc1ccc(-c2nc(-c3c(C)noc3C)cc3c2cc(-c2ccccc2)n3C)cn1	n	u	50.1µM	n	n
C[C@@H]1C(=O)O[C@H]2[C@H]1CC[C@@]1(C)Cc3sc(NC(=O)CC(C)(C)C)nc3[C@@H](C)[C@H]21	n	32µM	u	n	20µM
CCN1C(=O)CCC2(C(=O)Nc3cccc(OC)c3)CCCC=C12 (stereo not given)	n	n	n	x	x
c1cnc2nc(C3CCN(CC4CCCCC4)C3)[nH]c2c1 (stereo not given)	n	u	n	n	20µM
CCn1nccc1C(=O)NC1CCN(c2cc(-c3ccccc3)[nH]n2)CC1	n	u	n	n	n
Cc1ccsc1CN1CCC(Oc2cc(Cl)ccc2C(=O)N2CCCCC2)CC1	n	45µM	u	n	n
O=C(NCc1ccccc1F)C1CCCCN1Cc1ccc(-c2cccs2)cc1 (stereo not given)	n	u	u	x	x
COc1ccccc1-c1cc2c(nc1-c1ccccc1)nc(C(=O)NC1CCN(C)CC1)n2C	n	35µM	20µM	n	n
Cc1cccc(C(=O)N2CC(N(Cc3ccncc3)CC3CC3)C2)c1	n	n	u	x	x
c1ccc2oc(-c3ccnc4nc(C5CCC5)nn34)cc2c1	n	u	u	n	u
CCC(=O)N1CCC(N2C(=O)[C@H](OCCOC)[C@@H]2c2ccncc2)CC1	n	n	n	x	x
CN1C(=O)CCC2(CNC(=O)c3ccco3)CCCC=C12 (stereo not given)	n	n	n	n	n
O=C(Cc1cccs1)N1CCCN(c2cc(-c3ccc(Br)cc3)[nH]n2)CC1	u	45µM	35µM	u	n
O=C(NCC1Cn2cccc2CN1Cc1ccccc1)c1ccc2cc[nH]c2c1 (stereo not given)	n	79µM	u	n	n
COc1ncc(CN2CCC3(CC2)OC(=O)N(Cc2ccccc2)C3(C)c2ccccc2)cn1 (stereo not given)	n	u	n	n	n
Cc1ccc(-n2cc(CN3CCCCC3C(N)=O)c(-c3cccc(C)c3)n2)cc1 (stereo not given)	n	50.1µM	79.4µM	n	u
CN(Cc1cc(C[C@@H]2C[C@H](NCc3ccccn3)C2(C)C)no1)c1ccccc1	u	56.2µM	79.4µM	n	n
